High-throughput results (PubChem)
pCIP destab: p/CIP-EGFP fusion destabilizers, primary screen, fluorescence, F442A cells | 16 h | decrease of EGFP signal, % at 10 µM | hit rate 0.01% among 290,000 | AID 1984, 2009;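 active = EGFP signal decrease of at least 30% at 10 µM or well 3 SD below plate mean, unless failing retest; inactive = the rest, including hits failing retest or dose response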
VLA-4 inh: inhibition in human VLA-4 binding assay, primary screen, VLA-4 allosteric modulator project, MLPCN library, flow cytometry, VLA-4 expressing cells; hit rate 0.2% among 330,000; AID 2557, 2010; Integrin alpha-4 (Homo sapiens), P13612; inhibition, % (about 7 µM as worked out from the volumes in the protocol); ligand binding flow cytometry; in the data active = inhibition above about 50%
Target sequence (P13612 whole entry, looked up): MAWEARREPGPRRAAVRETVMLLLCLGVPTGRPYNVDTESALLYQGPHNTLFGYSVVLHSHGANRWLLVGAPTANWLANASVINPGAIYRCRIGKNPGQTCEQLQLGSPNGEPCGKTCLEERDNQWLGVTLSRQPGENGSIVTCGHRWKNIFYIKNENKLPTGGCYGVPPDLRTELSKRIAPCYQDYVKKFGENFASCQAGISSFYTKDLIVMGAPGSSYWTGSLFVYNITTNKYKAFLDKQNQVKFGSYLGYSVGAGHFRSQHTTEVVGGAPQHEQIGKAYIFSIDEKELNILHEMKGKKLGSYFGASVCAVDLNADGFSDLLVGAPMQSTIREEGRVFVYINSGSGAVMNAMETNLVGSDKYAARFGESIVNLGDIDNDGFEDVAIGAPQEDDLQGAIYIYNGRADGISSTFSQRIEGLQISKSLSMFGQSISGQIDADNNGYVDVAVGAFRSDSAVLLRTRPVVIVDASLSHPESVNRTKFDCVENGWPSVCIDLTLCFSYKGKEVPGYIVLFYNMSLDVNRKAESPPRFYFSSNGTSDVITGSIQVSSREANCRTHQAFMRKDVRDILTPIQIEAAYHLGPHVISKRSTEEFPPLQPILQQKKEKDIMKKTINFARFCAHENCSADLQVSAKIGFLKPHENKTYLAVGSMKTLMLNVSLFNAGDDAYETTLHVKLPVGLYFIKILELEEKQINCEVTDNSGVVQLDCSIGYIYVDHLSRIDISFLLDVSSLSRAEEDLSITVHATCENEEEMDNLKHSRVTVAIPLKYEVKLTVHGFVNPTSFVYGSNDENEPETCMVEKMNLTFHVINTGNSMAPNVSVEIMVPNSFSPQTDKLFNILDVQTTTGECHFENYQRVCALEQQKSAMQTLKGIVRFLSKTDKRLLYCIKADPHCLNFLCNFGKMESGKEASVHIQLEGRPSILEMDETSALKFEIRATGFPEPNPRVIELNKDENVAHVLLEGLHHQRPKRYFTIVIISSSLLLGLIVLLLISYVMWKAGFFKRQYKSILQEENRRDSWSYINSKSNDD
GPR7 antag: GPR7 receptor antagonists, primary screen, cell-based, fluorescence, single concentration; GPR7-expressing cells, fluorescence antagonist assay; inhibition, % at 4.4 µM; hit rate 1.1% among 290,000; AID 1861, 2009; in the data active = inhibition above about 16%, passing the limit was not always enough;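 also: cells stimulated with the agonist NPW; 0% = agonist with vehicle and 100% = vehicle without agonist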
GASC-1 inh: inhibitors of GASC-1 histone demethylase, primary screen, biochemical, fluorescence, DELFIA europium. Lysine-specific demethylase 4C (Homo sapiens), Q9H3R0. GST-JMJD2C(1-420) H3K9me3 demethylation. inhibition, % at 2.35 µM. hit rate 0.069% among 330,000. AID 2099, 2009;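 active = more than half of a compound's replicate wells show inhibition beyond 50%, single wells judged on their own value; inconclusive = some, but no more than half, of replicates pass 50% inhibition; inactive = no replicate passes 50% inhibition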;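 also: signal counts dimethyl H3K9 product captured on neutravidin plate; 0% = median of DMSO wells and 100% = 0.3 times that DMSO median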
GPR7 antag conf: GPR7 receptor antagonists, confirmation, cell-based, fluorescence, single concentration; shares compounds with GPR7 antag; GPR7-expressing cells, calcium fluorescence antagonist mode; inhibition, % at 4.4 µM; hit rate 52% among 2,400; AID 1952, 2009; in the data active = inhibition above about 24%;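 also: stimulated with the GPR7 agonist NPW; 0% = agonist plus vehicle and 100% = vehicle alone without agonist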
MCHR1 antagonist: MCHR1 antagonists in cells, counter-screen for GPR7 antagonist project, cell-based, fluorescence, human. shares compounds with GPR7 antag. MCHR1-expressing cells, fluorescence antagonist assay. inhibition, % at 4.4 µM. hit rate 62% among 2,400; in the data active = inhibition above about 22%;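 also: 0% = vehicle with agonist and 100% = vehicle without agonist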
The depositor's hits bear a star; i = inactive; u = inconclusive; x = not tested or not shown; ! = not confirmed by another sample. Compounds with a hit are over-represented: about 1.2% of the library has one in this group of screens.

SMILES	pCIP destab	VLA-4 inh	GPR7 antag	GASC-1 inh	GPR7 antag conf	MCHR1 antagonist
O=C(Nc1cccnc1)c1cc(-c2cccc(Cl)c2)on1	-2.9	10.4	23.2*	-3.2	23.4	43.0*
N#Cc1c2n(c(=S)n(-c3ccccn3)c1=O)CCCCC2	-6.7	-3.4	-14.0	13.9	x	x
COc1ccc([N+](=O)[O-])cc1N/C(=N/S(=O)(=O)c1ccccc1)c1ccccc1	-1.6	7.4	-12.0	15.0	x	x
COc1ccc2[nH]c3c(c2c1)CCN1C(=O)N([C@@H](C)C(=O)NC2CCCCC2C)C(=O)[C@]31C (stereo partly drawn)	9.4	-18.1	22.8*	4.1	9.8	58.3*
CC(C)OC(=O)CN1CCN(S(=O)(=O)c2cc(Cl)ccc2Cl)CC1	0.7	14.2	27.1*	-8.3	5.4	-3.6
Cc1ccc(Oc2ccccc2NC(=O)CN2C(=O)NC3(CCCC3)C2=O)cc1	-10.4	1.6	29.1*	18.9	-11.2	0.8
CCCCN1CC(C(=O)NC2CCCCC2)CC1=O (stereo not drawn)	4.5	-8.4	-9.3	-2.6	x	x
Cn1cnnc1SCC(=O)Nc1ncc([N+](=O)[O-])s1	x	0.0	x	19.6	x	x
CC(C)(C)c1ccc(C(=O)Nc2c3c(nn2C(C)(C)C)CS(=O)(=O)C3)cc1	-2.2	8.9	26.2*	20.1	15.2	22.9*
C[C@H]1CC[C@H]2C(=O)N3[C@H](c4ccccc4Br)[C@@H](C)CC[C@H]3C(=O)N2[C@@H]1c1ccccc1Br	3.0	4.0	29.2*	1.7	56.8*	58.9*
CC(=O)c1ccc(NC(=O)Nc2cccnc2)cc1	-29.0	3.7	-2.4	-6.3	x	x
CCN(CC)c1ccc2cc(-c3nc4ccccc4[nH]3)c(=O)oc2c1	-335.0	i	28.2*	-18.1	80.9*	89.0*
COC(=O)c1ccc(-c2ccc(/C=N/NC(=O)CC3(C)OCCCO3)o2)cc1	9.6	-5.7	23.9*	2.2	0.1	11.5
CCCCc1ccc(N/C(N)=N/c2nc(C)cc(C)n2)cc1	-13.8	-7.9	96.6*	-19.0	92.7*	102.9*
Cc1ccc(C(=O)c2cc([N+](=O)[O-])ccc2N2CCOCC2)cc1	0.2	x	1.8	x	x	x
CCc1ccc2[nH]c(=O)c(C(c3nnnn3Cc3ccc(OC)cc3)N3CCOCC3)cc2c1 (stereo not drawn)	-2.4	4.3	28.6*	-2.3	4.9	14.5
O=C(CC(C(=O)O)c1cccc(Br)c1)c1ccc(Cl)cc1 (stereo not drawn)	3.6	2.2	-9.0	2.7	x	x
CC[C@@H](C(=O)[C@@H](C)[C@@H](O)[C@H](C)CCc1ccc(C)c(O)c1C(=O)O)[C@H]1O[C@](CC)([C@H]2CC[C@](O)(CC)[C@H](C)O2)C[C@@H]1C	-6.2	1.8	48.4*	-49.8	47.7*	38.4*
CCc1ccc(Nc2n[n+](-c3ccccc3)c(-c3c(Cl)cccc3Cl)s2)cc1	-9.4	-1.2	44.8*	-0.9	59.8*	73.1*
N#CC(C#N)=C1C=C2C=C(N3CCOCC3)CCC2CC1 (stereo not drawn)	-970.7	x	34.1*	-6.1	82.4*	96.5*
Cc1ccc(S(=O)(=O)/C(C#N)=C/c2c(N3CCN(C)CC3)nc3ccccn3c2=O)cc1	-3.9	-25.2	-15.1	-18.4	x	x
O=CN/N=C/c1c(O)ccc2ccccc12	-3.1	5.1	-7.0	8.0	x	x
CCN(Cc1ccccc1)C(=O)CC(=O)N(CC)Cc1ccccc1	-12.4	14.4	-11.3	198.1	x	x
CCc1ccc(NC(=O)C2(c3ccccc3)CC2(Cl)Cl)cc1 (stereo not drawn)	-2.7	2.5	28.7*	-5.4	64.6*	76.1*
NS(=O)(=O)c1ccc(CNC(=S)NCc2ccc(Cl)cc2)cc1	-19.5	17.0	-6.5	-9.1	x	x
SMILES	pCIP destab	VLA-4 inh	GPR7 antag	GASC-1 inh	GPR7 antag conf	MCHR1 antagonist
CCOC(=O)c1[nH]c2ccccc2c1NC(=O)c1ccc(Br)o1	-8.8	-29.1	1.1	5.0	x	x
CC1CCC(NC(=O)CCS(=O)(=O)c2ccc3c(c2)CCN3C(=O)C2CC2)CC1 (stereo not drawn)	-6.1	16.7	-4.6	4.9	x	x
COc1ccc(NC(=O)c2cccc(S(=O)(=O)NCc3ccccc3)c2)cc1S(N)(=O)=O	x	0.0	x	x	x	x
CC(=O)NC(CC(=O)N(C)Cc1cccc(Cl)c1Cl)c1ccccc1 (stereo not drawn)	3.4	-7.6	-6.0	x	x	x
O=C(N/N=C/c1ccc(O)cc1)c1ccc(COc2cc(Cl)ccc2Cl)o1	1.5	-7.1	52.9*	i	68.3*	78.0*
Clc1ccc2c(c1)C(N1CCNCC1)Cc1ccccc1S2 (stereo not drawn)	-11.4	12.3	28.4*	-19.9	53.4*	64.5*
CC(=O)c1ccc(NC(=O)CSc2ccc(-c3sc(C)nc3C)nn2)cc1	-2.0	-2.6	26.5*	12.2	42.6*	75.9*
CC1(CC(=O)N/N=C/c2ccc(-c3ccc(C(=O)O)cc3)o2)OCCO1	12.4	4.3	-14.7	4.4	x	x
COc1cc(OC)c(OC)cc1CCC(C)NCCC(c1ccccc1)c1ccccc1 (stereo not drawn)	-3.9	38.8	60.1*	0.8	54.9*	48.9*
O=C(NC(NC(=S)Nc1ccccc1)C(Cl)(Cl)Cl)c1cccc(Cl)c1 (stereo not drawn)	2.6	1.2	33.6*	2.8	47.0*	54.3*
COC(=O)[C@H](CC(C)C)NCc1cccc(CN[C@@H](CC(C)C)C(=O)OC)c1	-2.0	23.1	-8.3	-8.4	x	x
CCOc1ccc(C(C)NC(=O)c2ccc3c(c2)NC(=O)C(C)S3)cc1OCC (stereo not drawn)	x	-31.8	x	x	x	x
Cc1ccc(S(=O)(=O)c2nnn(-c3cccc(F)c3)c2N)cc1	6.2	4.3	15.6	-10.0	x	x
COC(=O)c1ccc(C(=O)OC)c(NC(=O)CN(c2ccccc2)S(=O)(=O)N(C)C)c1	-7.0	7.5	-5.3	0.2	x	x
O=C(O)c1ccccc1C(=O)N1CCN(c2cccc(Cl)c2)CC1	-13.7	9.0	6.5	-3.2	x	x
CCOc1cc(CNC(C)(C)CO)cc(Br)c1OCc1ccc(Cl)cc1Cl	-4.0	21.1	45.6*	-7.0	67.4*	77.8*
Nc1ccc(-c2nc(-c3ccccc3)nc3ccccc23)cc1	9.7	3.7	3.4	13.3	x	x
COc1ccccc1-c1cc(C(F)(F)F)nc(S(=O)(=O)CCCC(=O)NC(C)C)n1	-6.3	41.4	-0.7	6.9	x	x
CC(C)C(=O)N1CCN(c2ccccc2NC(=O)Cc2ccc(Cl)cc2)CC1	-9.6	3.9	28.6*	5.2	39.0*	37.1*
CCCCCC1CC(CC(=O)Nc2ccc([N+](=O)[O-])cc2)OC1=O (stereo not drawn)	-6.6	5.0	25.0*	1.6	9.0	42.0*
O=C(Cc1n[nH]c(=O)c2ccccc12)N1CCN(c2ccc(F)cc2)CC1	-3.5	-2.8	21.7*	2.4	-7.3	4.0
CCN1/C(=C/C=C/c2sc3ccccc3[n+]2CC)Sc2ccccc21	x	x	x	-26.4	x	x
